Columns and labels:
Assay in all cases: PBM binding z-score (relative to random genomic background probes); higher = stronger binding; sequences stand for … in GC…GCGATTGACAGCGTAGAATGAAGG
[1] = test system: FXR:RXRa (NR concentration 270 nM, RXRa partner concentration 90 nM)
Procedure, shortened: (§1)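 Scanned fluorescence from custom Agilent 4×180K protein-binding microarrays was regression-normalized. Binding z-scores use random background probes as reference. Ligand-free nuclear receptor dimers were incubated on the arrays for 1 h and detected with antibodies against each partner (one per run).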

[2] = test system: LXRa:RXRa (NR concentration 270 nM, RXRa partner concentration 90 nM)
Procedure, shortened: as §1

[3] = test system: LXRa homodimer (NR concentration 270 nM)
Procedure, shortened: as §1

[4] = test system: LXRb:RXRa (NR concentration 270 nM, RXRa partner concentration 90 nM)
Procedure, shortened: as §1

[5] = test system: LXRb homodimer (NR concentration 270 nM)
Procedure, shortened: as §1

[6] = test system: PPARa:RXRa (NR concentration 270 nM, RXRa partner concentration 90 nM)
Procedure, shortened: as §1

[7] = test system: PPARg:RXRa (NR concentration 180 nM, RXRa partner concentration 90 nM)
Procedure, shortened: as §1

[8] = test system: PPARg:RXRa 270nM:90nM, anti-RXR (NR concentration 270 nM, RXRa partner concentration 90 nM)
Procedure, shortened: as §1

[9] = test system: PPARg:RXRa 30nM:10nM, anti-RXR (NR concentration 30 nM, RXRa partner concentration 10 nM)
Procedure, shortened: as §1

[10] = test system: PPARg:RXRa 90nM:30nM, anti-RXR (NR concentration 90 nM, RXRa partner concentration 30 nM)
Procedure, shortened: as §1

[11] = test system: PPARg:RXRa DBDmut IVT, anti-RXR (DBD mutation: RXRa K156A/R161A, NR concentration 270 nM, RXRa partner concentration 90 nM)
Procedure, shortened: as §1

[12] = test system: PPARg:RXRa IVT, anti-PPARg (NR concentration 270 nM, RXRa partner concentration 90 nM)
Procedure, shortened: as §1

[13] = test system: PPARg DBDmut:RXRa IVT, anti-PPARg (DBD mutation: PPARg1 K132A/R137A, NR concentration 270 nM, RXRa partner concentration 90 nM)
Procedure, shortened: as §1

[14] = test system: PPARg DBDmut IVT, anti-PPARg (DBD mutation: PPARg1 K132A/R137A, NR concentration 270 nM)
Procedure, shortened: as §1

[15] = test system: PPARg homodimer (NR concentration 180 nM)
Procedure, shortened: as §1

[16] = test system: PXR:RXRa (NR concentration 270 nM, RXRa partner concentration 90 nM)
Procedure, shortened: as §1

[17] = test system: PXR homodimer (NR concentration 270 nM)
Procedure, shortened: as §1

[18] = test system: RARa:RXR (NR concentration 270 nM, RXRa partner concentration 90 nM)
Procedure, shortened: as §1

[19] = test system: RARa homodimer (NR concentration 270 nM)
Procedure, shortened: as §1

[20] = test system: RARb:RXRa (NR concentration 270 nM, RXRa partner concentration 90 nM)
Procedure, shortened: as §1

Row | Sequence | PBM binding z-score [1] | PBM binding z-score [2] | PBM binding z-score [3] | PBM binding z-score [4] | PBM binding z-score [5] | PBM binding z-score [6] | PBM binding z-score [7] | PBM binding z-score [8] | PBM binding z-score [9] | PBM binding z-score [10] | PBM binding z-score [11] | PBM binding z-score [12] | PBM binding z-score [13] | PBM binding z-score [14] | PBM binding z-score [15] | PBM binding z-score [16] | PBM binding z-score [17] | PBM binding z-score [18] | PBM binding z-score [19] | PBM binding z-score [20]
1 | CCTAGCAGGCTAATCTGGGTCACTCAAGGCTTGA | 0.577 | 3.74 | 0.0725 | 1.2 | -0.635 | 3.14 | 2.13 | 2.31 | 0.292 | 1.49 | 4.46 | 5.23 | 0.678 | 0.0667 | 0.493 | 0.328 | -0.671 | 1.34 | -0.634 | 1.07
2 | AATACAGGGTCATCGTAGGCGAGAGTACGCACAG | 7.5 | 6.16 | 2.08 | 4.6 | 1.54 | 5.94 | 6.58 | 6.21 | 2.48 | 4.92 | 2.84 | 4.14 | 3.29 | 1.01 | 2.21 | 4.29 | 1.03 | 5.1 | 1.25 | 4.37
3 | GCTAGCAGGCAATTTGGGTCACTCAATGACGGGC | 0.195 | 0.398 | -0.578 | 0.171 | -0.943 | 2.23 | 0.983 | 0.964 | -0.305 | 0.409 | 2.45 | 2.92 | 0.145 | -1.09 | -0.111 | 0.273 | -0.523 | 1.08 | -0.688 | 0.971
4 | CAAACTAGGTCAAGCGGTCAAAGTCCGCTTCCCG | 5.13 | 4.54 | 4.1 | 2.97 | 0.774 | 5.57 | 8.35 | 7.55 | 5.13 | 7.38 | 8.54 | 8.61 | 4.37 | 1.14 | 3.03 | 2.21 | 0.102 | 3.33 | 0.747 | 4.62
5 | TGAAAGAGGTTAAAGATCAGGGAACGTGGCGTCG | 3.91 | 3.07 | 0.208 | 2.03 | 0.261 | 4.59 | 4.87 | 5.44 | 3.46 | 5.15 | 0.975 | 2 | 0.776 | -0.385 | 1.36 | 2.29 | 0.0556 | 3.68 | 0.0643 | 2.67
6 | ATATATAGGTTAAGGGTCATTCAGGTTGGTTCGC | 5.73 | 5.29 | 4.07 | 4.88 | 1.86 | 6.8 | 11.9 | 9.9 | 10.7 | 11.7 | 7.29 | 7.49 | 2.46 | 2.9 | 4.36 | 5.67 | 3.53 | 6.57 | 3.52 | 3.92
7 | CAAACTAGGTCAAGAGGTCAAGGTCCGCTTCCCG | 6.64 | 6.02 | 4.56 | 4.63 | 1.32 | 6.41 | 9.76 | 8.19 | 6.69 | 8.28 | 8.52 | 8.45 | 0.83 | -0.359 | 5.33 | 5.88 | 1.72 | 7.29 | 2.29 | 5.54
8 | CCTGCTAGGGCATGGTCAGCTAATCTACAGTATG | -0.287 | -0.381 | -0.466 | -0.695 | -1.06 | -0.338 | 0.0735 | -0.381 | -0.463 | -0.375 | 1.27 | 0.942 | -0.789 | -1.21 | -0.604 | -0.584 | -0.686 | -0.414 | -0.802 | 1.43
9 | CCTAGCCGGCCAGGGTCACTCAAGCATTTCGCTT | 2.27 | 1.64 | -0.316 | 2.03 | -0.922 | 2.97 | 0.0332 | 0.958 | -0.474 | 0.121 | -0.601 | 0.147 | -1.32 | -1.69 | 0.756 | 2.84 | -0.583 | 3.45 | -0.658 | 2.56
10 | CCAGACAGGTGAGACGGTAACTCAGCCTCGATTA | -0.078 | -0.00881 | 0.268 | -0.263 | -0.377 | 0.144 | 0.367 | 0.232 | -0.249 | -0.285 | 1.25 | 0.131 | 0.0493 | -0.407 | 1 | -0.403 | 0.193 | -0.309 | 0.615 | 0.413
11 | CCGACTGGGGCATATGGTTACCATAAGCCAGCCC | -0.611 | -0.598 | -0.857 | -0.657 | -1.1 | 0.208 | 1.47 | 1.94 | 0.491 | 1.32 | 1.89 | 2.21 | -0.616 | -1.62 | -0.697 | -0.746 | -0.567 | -0.363 | -0.355 | 0.172
12 | TAGCCTAGGTCATTCAGGGGCCAGTAAAGAAAGC | 4.75 | 4.05 | 0.681 | 3.17 | 0.778 | 3.73 | 1.61 | 2.56 | 0.576 | 1.76 | 1.81 | 3.14 | 0.536 | 0.653 | 1.04 | 2.39 | -0.023 | 3.28 | 0.0478 | 3.86
13 | AATACAGGGTCACTAGGCCAGCGTAGGTACGAAT | 6.02 | 4.76 | 0.904 | 3.93 | 0.853 | 5.62 | 7.64 | 6.28 | 3.54 | 5.52 | 4.14 | 5.63 | 1.74 | 1 | 1.64 | 3.02 | 0.293 | 3.54 | 0.674 | 4.17
14 | TCTTGTAGATCAGCCGGTTAAGAAAGCTGGCCAA | -0.161 | 0.143 | -0.223 | 0.0561 | -0.394 | 0.168 | -0.791 | 1.24 | 2.52 | 1.74 | 1.7 | -0.0533 | -0.491 | 0.198 | -0.81 | -0.0108 | -0.447 | 0.0162 | -0.458 | -0.316
15 | GATACAGGGTCAGCTAGAGGCCAAAGTATGGAAA | 5.01 | 3.57 | 0.0556 | 3.09 | -0.391 | 4.59 | 3.94 | 3.58 | 1.03 | 2.36 | 1.15 | 2.73 | 0.457 | 0.0688 | 3.56 | 4.24 | 0.247 | 5.28 | 0.349 | 4.25
16 | ACTTACGGGTGAACGAGGTTATAGCACGCGTATA | 0.972 | 1.28 | 0.16 | 1.21 | -0.375 | 2.36 | 1.73 | 1.35 | 0.333 | 0.745 | 2.06 | 2.61 | 0.498 | 1.4 | 0.965 | 1.75 | 0.287 | 2.01 | 0.821 | 1.19
17 | GCATATAGGTAAGACAAGGTGAAAGTCCGATTGT | 0.406 | -0.0572 | -0.498 | -0.135 | -0.674 | 1.06 | 0.917 | 0.84 | 0.112 | 0.746 | 3.48 | 2.15 | 0.16 | 0.225 | 0.496 | 0.219 | -0.205 | 1.44 | -0.191 | 0.391

— the supplement of paper PMC6555819
